Results filed as inconclusive are left out. Where a call stands in place of a potency, no number is given. Unmarked numbers belong to inactive results. Active and inactive are the calls of the source. The call rests on the fitted dose curve; in most records, active means well fitted cell-killing curve with a large enough effect in the repeat runs; inconclusive means weak or mixed curves, or effect the other way; inactive means flat fitted curve, though single readings scatter.
Experiment: qHTS RealTime-Glo MT Cell Viability Assay in HEK293 cells - 16 hour (AID 1224872); further: nearly all actives have a fitted effect of over 50% in size; on activity change, negative = cytotoxicity: top concentration of the series differs between compounds
Conditions: RealTime-Glo luminescence; series mostly up to 76.8 µM
Procedure, shortened: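 Luminescence generated by NanoLuc from substrate produced by living HEK293 cells served as the viability signal. Each value reflects the reading at its stated time point during continuous 40 h compound exposure at 37 C.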
Potency means the concentration at half of the fitted maximal effect.

| SMILES | Potency | activity change, negative = cytotoxicity |
| --- | --- | --- |
| CC1(C)C(=O)N(CO)C(=O)N1CO | inactive | – |
| CCOC(=O)CN | inactive | – |
| O=C1OC(=O)c2ccc3c4c(ccc1c24)C(=O)OC3=O | inactive | – |
| CC(C)=CC1CC(C)CCO1 (stereo unspecified) | inactive | – |
| CC(C)(C)C1=CC(=O)C=C(C(C)(C)C)C1=O | inactive | – |
| CCCC(O)C(O)CO (stereo unspecified) | inactive | – |
| COc1ccccc1C=O | inactive | – |
| CCCCCCCC(OC)OC | inactive | – |
| CCCCCCCCCCCCCCNCCO | 21.3 µM (active) | – |
| CCOC(=O)COc1ccc(C)cc1 | inactive | – |
| c1ccc(Sc2ccccc2)cc1 | inactive | – |
| COc1cccc(O)c1 | inactive | – |
| Cc1cccc(Br)c1 | inactive | – |
| CCc1cccc(C)c1 | inactive | – |
| Brc1ccccn1 | inactive | – |
| CC(=O)O[C@@H]1C[C@@H]2CC[C@@]1(C)C2(C)C | inactive | – |

| SMILES | Potency | activity change, negative = cytotoxicity |
| --- | --- | --- |
| O=C(O)CCCCCCC(=O)O | inactive | – |
| CCCCCCCCC(C)=O | inactive | – |
| c1ccc2c(c1)CCC2 | inactive | – |
| Cn1cnc2ncnc(N)c21 | inactive | – |
| Clc1nc2ccccc2s1 | inactive | – |
| OCCCc1cccnc1 | inactive | – |
| CN(C)CCN1CCOCC1 | inactive | – |
| COc1ccc(C#N)cc1 | inactive | – |
| CC(C)=C1CC[C@@H](C)CC1=O | inactive | – |
| NCCCC(O)(P(=O)(O)O)P(=O)(O)O | inactive | – |
| OCCC(O)CO (stereo unspecified) | inactive | – |
| CCOCN(C(=O)CS(=O)(=O)O)c1c(C)cccc1CC | inactive | – |
| CC(=O)C=O | inactive | – |
| C=CC(C)C#N (stereo unspecified) | inactive | – |
| CCC(=O)CC(C)CC (stereo unspecified) | – | 5.55% [at 0.29 µM] |

— PubChem BioAssay (Tox21)
